# Reference: PubChem BioAssay (Tox21)
# Records with an inconclusive call do not appear. Where a call stands in place of a potency, no number is given. Activity calls are given as the source filed them. Unless noted, calls follow the shape of the full dose curve.
# How the values were obtained:
# [1] = qHTS assay to identify small molecule antagonists of the sonic hedgehog signaling (Shh) pathway (AID 1259369); also: nearly all actives have a fitted effect of over 45% in size; also: potency is read from the fitted curve at half-maximal effect
# Procedure, shortened: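 NIH/3T3 stable Gli1-Luc clone, 2,000 cells/well, 4hr settle; cpd + conditioned medium 24hr; Luc reagent 30min RT; luminescence.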
# [2] = target: Estrogen receptor beta (Homo sapiens) (UniProt Q92731); test: qHTS assay to identify small molecule agonists of the estrogen receptor beta (ER-beta) signaling pathway (AID 1259377; active = well fitted activation curve with a large enough effect in the signal ratio in the repeat runs, not every such curve was filed as active; the % refers to the signal ratio)
# Procedure, shortened: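 In HEK293T cells bearing a UAS-beta-lactamase reporter under ER-beta control, DMSO-delivered compounds were incubated for 16 hr at 37C. Activity was detected as fluorescence 2 hours after LiveBLAzer B/G FRET substrate addition.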
# [3] = target: Estrogen receptor beta (Homo sapiens) (UniProt Q92731); test: qHTS assay to identify small molecule antagonists of the estrogen receptor beta (ER-beta) signaling pathway (AID 1259378; active = well fitted inhibition curve with a large enough effect in the signal ratio in the repeat runs, not every such curve was filed as active; the % refers to the signal ratio; also: potency is read from the fitted curve at half-maximal effect)
# Procedure, shortened: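 ER-beta-UAS-bla HEK293T cells in 2% charcoal-stripped FBS medium treated with compound plus 1nM final 17-beta-estradiol for 16 hr at 37C. Beta-lactamase reporter read by FRET substrate fluorescence after 2 hours at room temperature.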
# [4] = qHTS assay to identify small molecule agonists of the androgen receptor (AR) signaling pathway in the presence of an antagonist - cell viability counter screen (AID 1259379; active = well fitted curve in the direction sought with a large enough effect in the repeat runs; an effect the other way counts as inactive or inconclusive; also: nearly all actives have a fitted effect of over 25% in size; also: potency is read from the fitted curve at half-maximal effect)
# Procedure, shortened: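 MDA-kb2 viability measured by CellTiter-Fluor fluorescence in the same wells as the luciferase signal; nilutamide 3.0uM final; 15-point compound titration; 16 hr at 37C.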
# [5] = target: Androgen receptor (Homo sapiens) (UniProt P10275); test: qHTS assay to identify small molecule agonists of the androgen receptor (AR) signaling pathway in the presence of an antagonist (AID 1259381); also: nearly all actives have a fitted effect of over 15% in size
# Procedure, shortened: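 Luminescent ONE-Glo read, 30min at room temperature, follows 16hr compound exposure (15 concentrations) of MDA-kb2 cells at 37C, 0% CO2, with nilutamide added at 3.0uM final.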
# [6] = qHTS assay to identify small molecule antagonists of the estrogen receptor beta (ER-beta) signaling pathway - cell viability counter screen (AID 1259382; active = well fitted curve in the direction sought with a large enough effect in the repeat runs; an effect the other way counts as inactive or inconclusive; also: nearly all actives have a fitted effect of over 55% in size; also: potency is read from the fitted curve at half-maximal effect)
# Procedure, shortened: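 Readout: luminescence, CellTiter-Glo, same wells as bla assay. System: ER-beta-UAS-bla GripTite HEK293T, 2% charcoal-stripped FBS. Exposure: compounds plus 1nM 17-beta-estradiol, 16 hr, 37C.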
# [7] = target: Estrogen receptor (Homo sapiens) (UniProt P03372); test: qHTS assay to identify small molecule agonists of the estrogen receptor alpha (ER-alpha) signaling pathway in the presence of an antagonist (AID 1259383); also: top concentration of the series differs between compounds; nearly all actives have a fitted effect of over 15% in size
# Procedure, shortened: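 Quantitative HTS confirmation: compounds titrated at 15 concentrations onto estrogen-deprived VM7Luc4E2 cells carrying a four-ERE luciferase construct, with ICI-182,780 present at 10.0nM final. Signal is luminescence after 22hr exposure.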
# [8] = qHTS assay to identify small molecule agonists or antagonists of the thyroid stimulating hormone receptor (TSHR) signaling pathway - wild type cell line counter screen (AID 1259384)
# Procedure, shortened: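 Wild-type Hek293 cells, 800/well, 18 h at 37C, then compound with Ro20-1724 for 30 min RT. cAMP by HTRF (cAMP-d2/anti-cAMP cryptate), 1 h RT, fluorescence read. 15 concentrations, triplicates.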
# [9] = target: Thyrotropin receptor (Homo sapiens) (UniProt P16473); test: qHTS assay to identify small molecule antagonists of the thyroid stimulating hormone receptor (TSHR) signaling pathway (AID 1259385); also: nearly all actives have a fitted effect of over 20% in size; also: potency is read from the fitted curve at half-maximal effect
# Procedure, shortened: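 TSHR-HEK293 cells (800/well) plated 18 h, then compounds with Ro20-1724 and TSH at 1.5 ng/mL final, 30 min at room temperature. cAMP quantified by HTRF (cAMP-d2/anti-cAMP-cryptate, 1 h); 15 concentrations in triplicate.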
# [10] = qHTS assay to identify small molecule agonists of the estrogen receptor alpha (ER-alpha) signaling pathway in the presence of an antagonist - cell viability counter screen (AID 1259386; active = well fitted curve in the direction sought with a large enough effect in the repeat runs; an effect the other way counts as inactive or inconclusive;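 also: series mostly up to about 92 µM; cells exposed to compounds for 22 h at 37 °C before the viability read; nearly all actives have a fitted effect of over 30% in size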)
# Procedure, shortened: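 The test measures whether compounds kill ER-alpha reporter cells (VM7Luc4E2) under antagonist co-treatment (ICI-182,780, 10.0nM). Fluorescence from CellTiter-Fluor is read after a 22hr exposure.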
# [11] = target: Progesterone receptor (Homo sapiens) (UniProt P06401); test: qHTS assay to identify small molecule agonists of the progesterone receptor (PR) signaling pathway (AID 1346784); also: nearly all actives have a fitted effect of over 30% in size
# Procedure, shortened: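 Using charcoal-stripped serum (2%) to limit endogenous steroids, PR-UAS-bla HEK 293T cells received compounds for 16 hr at 37C after 6 hr plating; beta-lactamase FRET fluorescence was recorded following 2 hr substrate loading at room temperature.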
# [12] = target: Progesterone receptor (Homo sapiens) (UniProt P06401); test: qHTS assay to identify small molecule antagonists of the progesterone receptor (PR) signaling pathway (AID 1346795; active = well fitted inhibition curve with a large enough effect in the signal ratio in the repeat runs, not every such curve was filed as active; the % refers to the signal ratio; also: potency is read from the fitted curve at half-maximal effect)
# Procedure, shortened: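 Inhibition of R5020-induced (1 nM final) beta-lactamase reporter signal in PR-UAS-bla HEK293T cells was scored by FRET fluorescence after overnight (16 hr) compound treatment.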
# [13] = qHTS assay to identify small molecule antagonists of the progesterone receptor (PR) signaling pathway - cell viability counter screen (AID 1346798; active = well fitted curve in the direction sought with a large enough effect in the repeat runs; an effect the other way counts as inactive or inconclusive; also: nearly all actives have a fitted effect of over 50% in size; also: potency is read from the fitted curve at half-maximal effect)
# Procedure, shortened: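 ATP content as viability readout: CellTiter-Glo luminescence, 30 min room temperature, in PR-UAS-bla HEK293T cells after 16 hr compound/R5020 treatment at 37C and 5% CO2.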
# [14] = qHTS assay to identify small molecule antagonists of the TGF-beta/Smad signaling pathway - cell viability counter screen (AID 1346824; active = well fitted curve in the direction sought with a large enough effect in the repeat runs; an effect the other way counts as inactive or inconclusive; also: nearly all actives have a fitted effect of over 50% in size)
# Procedure, shortened: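 SBE-bla HEK 293T cells, incubated overnight, then compound plus 0.25 ng/mL TGF-beta1 (stock added) for 5 hr at 37 C. Viability was read in the same wells by CellTiter-Glo luminescence after 30 min at room temperature.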
# [15] = qHTS assay to identify small molecule agonists of the TGF-beta/Smad signaling pathway - cell viability counter screen (AID 1346829; active = well fitted curve in the direction sought with a large enough effect in the repeat runs; an effect the other way counts as inactive or inconclusive; also: top concentration of the series differs between compounds; nearly all actives have a fitted effect of over 45% in size)
# Procedure, shortened: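 SBE-bla HEK 293T cells plated overnight, compound exposure 5 hr at 37 C. Viability read in the same wells by CellTiter-Glo luminescence after 30 min at room temperature, following the beta-lactamase read.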
# [16] = qHTS assay to identify small molecule agonists of the TGF-beta/Smad signaling pathway (AID 1346859; active = well fitted activation curve with a large enough effect in the signal ratio in the repeat runs, not every such curve was filed as active; the % refers to the signal ratio; also: series mostly up to about 77 µM)
# Procedure, shortened: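 Stable Smad binding element-beta-lactamase HEK 293T cells; 5 hr compound exposure at 37 C under 5% CO2; 2 hr room-temperature substrate step; fluorescence excited at 405 nm, collected at 460 nm and 530 nm.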
# [17] = target: Thyrotropin-releasing hormone receptor (Homo sapiens) (UniProt P34981); test: qHTS assay to identify small molecule antagonists of the thyrotropin-releasing hormone receptor (TRHR) signaling pathway (AID 1346877; active = well fitted inhibition curve with a large enough effect in the repeat runs, not every such curve was filed as active; also: series mostly up to about 51 µM)
# Procedure, shortened: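 Overnight-plated (18 h, 37 °C) HEK293 cells expressing TRHR were dye-loaded 2 h, treated with compound, then stimulated with TRH at 1 nM final. Fluorescence intensity was captured every second for 3 min.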
# [18] = target: Thyrotropin-releasing hormone receptor (Homo sapiens) (UniProt P34981); test: qHTS assay to identify small molecule agonists of the thyrotropin-releasing hormone receptor (TRHR) signaling pathway (AID 1346891);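 also: HEK293 cells expressing TRHR with calcium dye readout; series mostly up to about 58 µM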
# Procedure, shortened: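 In 1536-format, 1500 TRHR-Hek293 cells per well grew 18 h, took up calcium dye for 2 h at 37 °C, received compound, and were read kinetically; 15-point titrations, triplicates.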
# [19] = qHTS assay to identify small molecule agonists of the estrogen receptor beta (ER-beta) signaling pathway - cell viability counter screen (AID 1259380; active = well fitted curve in the direction sought with a large enough effect in the repeat runs; an effect the other way counts as inactive or inconclusive; also: nearly all actives have a fitted effect of over 30% in size; also: potency is read from the fitted curve at half-maximal effect)
# Procedure, shortened: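 Measured: luminescence from CellTiter-Glo after 30 min at room temperature, added to wells already read for the LiveBLAzer FRET reporter (2 hr substrate); ER-beta-UAS-bla HEK293T cells had 16 hr compound treatment at 37C, 5% CO2.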
# [20] = qHTS assay to identify small molecule agonists of the progesterone receptor (PR) signaling pathway - cell viability counter screen (AID 1346799); also: potency is read from the fitted curve at half-maximal effect; nearly all actives have a fitted effect of over 45% in size
# Procedure, shortened: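 Cytotoxicity in PR-bla HEK293T cells: 16 h compound, 37C; CellTiter-Glo added post-FRET read; luminescence after 30 min RT.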
# Chain of Thyrotropin-releasing hormone receptor (Homo sapiens) (P34981 whole entry, looked up): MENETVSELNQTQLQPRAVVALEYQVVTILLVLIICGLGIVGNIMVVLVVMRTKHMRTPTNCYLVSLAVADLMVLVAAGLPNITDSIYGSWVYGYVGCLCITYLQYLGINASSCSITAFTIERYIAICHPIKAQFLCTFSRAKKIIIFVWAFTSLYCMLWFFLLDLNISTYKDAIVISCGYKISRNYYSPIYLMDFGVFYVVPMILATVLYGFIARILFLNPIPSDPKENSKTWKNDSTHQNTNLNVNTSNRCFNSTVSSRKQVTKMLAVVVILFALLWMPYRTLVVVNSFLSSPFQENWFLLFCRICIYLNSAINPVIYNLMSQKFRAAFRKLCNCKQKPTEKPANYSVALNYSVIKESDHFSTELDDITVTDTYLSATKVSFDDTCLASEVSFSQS
# Chain of Estrogen receptor beta (Homo sapiens) (Q92731 whole entry, looked up): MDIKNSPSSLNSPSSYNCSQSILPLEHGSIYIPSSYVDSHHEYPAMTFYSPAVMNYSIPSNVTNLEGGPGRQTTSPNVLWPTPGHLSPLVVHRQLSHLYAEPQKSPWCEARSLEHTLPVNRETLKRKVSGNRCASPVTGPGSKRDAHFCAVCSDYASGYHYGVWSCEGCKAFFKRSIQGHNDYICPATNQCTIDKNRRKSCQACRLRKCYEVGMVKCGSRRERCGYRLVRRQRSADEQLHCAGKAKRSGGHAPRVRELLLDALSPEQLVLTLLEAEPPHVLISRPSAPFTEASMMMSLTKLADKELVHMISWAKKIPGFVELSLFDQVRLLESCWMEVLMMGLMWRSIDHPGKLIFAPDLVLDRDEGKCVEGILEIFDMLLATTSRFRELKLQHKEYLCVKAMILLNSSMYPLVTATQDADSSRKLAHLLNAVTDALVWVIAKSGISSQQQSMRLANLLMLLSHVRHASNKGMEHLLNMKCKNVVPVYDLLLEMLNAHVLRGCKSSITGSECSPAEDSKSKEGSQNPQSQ
# Chain of Estrogen receptor (Homo sapiens) (P03372 whole entry, looked up): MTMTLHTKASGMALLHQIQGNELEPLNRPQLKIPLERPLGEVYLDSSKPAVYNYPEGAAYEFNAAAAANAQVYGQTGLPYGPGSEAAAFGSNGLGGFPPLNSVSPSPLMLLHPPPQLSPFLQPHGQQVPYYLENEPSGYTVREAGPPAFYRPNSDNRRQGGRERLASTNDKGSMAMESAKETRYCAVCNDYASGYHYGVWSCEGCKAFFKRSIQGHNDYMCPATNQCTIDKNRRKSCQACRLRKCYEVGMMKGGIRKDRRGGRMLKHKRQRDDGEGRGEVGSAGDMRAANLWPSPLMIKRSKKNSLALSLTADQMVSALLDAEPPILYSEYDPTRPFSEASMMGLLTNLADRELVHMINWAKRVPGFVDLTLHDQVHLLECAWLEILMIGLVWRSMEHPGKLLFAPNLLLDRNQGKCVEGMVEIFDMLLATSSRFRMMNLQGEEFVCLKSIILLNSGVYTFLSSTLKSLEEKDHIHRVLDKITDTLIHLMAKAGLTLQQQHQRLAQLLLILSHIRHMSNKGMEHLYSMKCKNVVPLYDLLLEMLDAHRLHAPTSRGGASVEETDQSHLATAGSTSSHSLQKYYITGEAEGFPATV
# Chain of Progesterone receptor (Homo sapiens) (P06401 whole entry, looked up): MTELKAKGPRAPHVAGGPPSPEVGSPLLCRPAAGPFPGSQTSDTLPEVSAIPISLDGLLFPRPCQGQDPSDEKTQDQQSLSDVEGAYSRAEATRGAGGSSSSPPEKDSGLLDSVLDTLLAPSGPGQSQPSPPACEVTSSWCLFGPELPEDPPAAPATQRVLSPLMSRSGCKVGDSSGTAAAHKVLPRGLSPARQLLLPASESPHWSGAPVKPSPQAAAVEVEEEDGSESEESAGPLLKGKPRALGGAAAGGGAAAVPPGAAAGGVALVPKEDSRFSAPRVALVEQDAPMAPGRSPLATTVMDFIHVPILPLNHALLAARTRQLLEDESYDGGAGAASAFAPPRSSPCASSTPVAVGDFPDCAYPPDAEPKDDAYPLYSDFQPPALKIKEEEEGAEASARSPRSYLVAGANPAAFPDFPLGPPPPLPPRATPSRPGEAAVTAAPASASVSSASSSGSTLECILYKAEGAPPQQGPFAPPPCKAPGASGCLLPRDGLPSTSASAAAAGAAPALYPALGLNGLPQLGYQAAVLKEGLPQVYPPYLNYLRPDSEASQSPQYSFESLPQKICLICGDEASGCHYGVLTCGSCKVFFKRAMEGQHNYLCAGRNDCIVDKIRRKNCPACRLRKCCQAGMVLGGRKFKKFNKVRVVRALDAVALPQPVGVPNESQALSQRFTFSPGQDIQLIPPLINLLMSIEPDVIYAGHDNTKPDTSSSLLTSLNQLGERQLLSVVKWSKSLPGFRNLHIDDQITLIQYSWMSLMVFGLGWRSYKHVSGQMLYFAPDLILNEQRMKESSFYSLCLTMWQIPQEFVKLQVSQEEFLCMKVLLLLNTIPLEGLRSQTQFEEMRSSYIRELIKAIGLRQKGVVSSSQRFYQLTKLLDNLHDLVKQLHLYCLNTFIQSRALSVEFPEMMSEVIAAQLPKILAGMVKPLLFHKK
# Chain of Thyrotropin receptor (Homo sapiens) (P16473 whole entry, looked up): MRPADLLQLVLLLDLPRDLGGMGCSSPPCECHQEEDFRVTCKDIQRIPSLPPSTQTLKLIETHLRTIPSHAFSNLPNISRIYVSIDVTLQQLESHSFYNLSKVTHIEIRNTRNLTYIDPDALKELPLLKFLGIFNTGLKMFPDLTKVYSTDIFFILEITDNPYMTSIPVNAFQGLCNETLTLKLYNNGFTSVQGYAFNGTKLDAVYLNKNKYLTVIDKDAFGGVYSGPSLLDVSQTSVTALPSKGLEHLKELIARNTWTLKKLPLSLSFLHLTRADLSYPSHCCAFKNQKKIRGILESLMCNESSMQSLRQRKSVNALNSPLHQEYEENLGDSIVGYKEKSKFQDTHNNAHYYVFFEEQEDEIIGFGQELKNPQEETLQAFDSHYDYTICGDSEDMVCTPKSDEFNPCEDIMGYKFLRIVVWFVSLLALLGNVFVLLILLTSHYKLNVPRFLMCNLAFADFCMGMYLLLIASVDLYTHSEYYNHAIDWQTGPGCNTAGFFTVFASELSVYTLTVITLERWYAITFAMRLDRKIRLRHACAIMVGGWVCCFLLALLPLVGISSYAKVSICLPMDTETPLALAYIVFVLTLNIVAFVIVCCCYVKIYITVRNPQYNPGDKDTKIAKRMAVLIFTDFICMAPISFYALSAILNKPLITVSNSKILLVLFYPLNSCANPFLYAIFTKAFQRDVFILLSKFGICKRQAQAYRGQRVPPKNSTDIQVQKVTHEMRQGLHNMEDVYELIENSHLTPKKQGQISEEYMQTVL
# Chain of Androgen receptor (Homo sapiens) (P10275 whole entry, looked up): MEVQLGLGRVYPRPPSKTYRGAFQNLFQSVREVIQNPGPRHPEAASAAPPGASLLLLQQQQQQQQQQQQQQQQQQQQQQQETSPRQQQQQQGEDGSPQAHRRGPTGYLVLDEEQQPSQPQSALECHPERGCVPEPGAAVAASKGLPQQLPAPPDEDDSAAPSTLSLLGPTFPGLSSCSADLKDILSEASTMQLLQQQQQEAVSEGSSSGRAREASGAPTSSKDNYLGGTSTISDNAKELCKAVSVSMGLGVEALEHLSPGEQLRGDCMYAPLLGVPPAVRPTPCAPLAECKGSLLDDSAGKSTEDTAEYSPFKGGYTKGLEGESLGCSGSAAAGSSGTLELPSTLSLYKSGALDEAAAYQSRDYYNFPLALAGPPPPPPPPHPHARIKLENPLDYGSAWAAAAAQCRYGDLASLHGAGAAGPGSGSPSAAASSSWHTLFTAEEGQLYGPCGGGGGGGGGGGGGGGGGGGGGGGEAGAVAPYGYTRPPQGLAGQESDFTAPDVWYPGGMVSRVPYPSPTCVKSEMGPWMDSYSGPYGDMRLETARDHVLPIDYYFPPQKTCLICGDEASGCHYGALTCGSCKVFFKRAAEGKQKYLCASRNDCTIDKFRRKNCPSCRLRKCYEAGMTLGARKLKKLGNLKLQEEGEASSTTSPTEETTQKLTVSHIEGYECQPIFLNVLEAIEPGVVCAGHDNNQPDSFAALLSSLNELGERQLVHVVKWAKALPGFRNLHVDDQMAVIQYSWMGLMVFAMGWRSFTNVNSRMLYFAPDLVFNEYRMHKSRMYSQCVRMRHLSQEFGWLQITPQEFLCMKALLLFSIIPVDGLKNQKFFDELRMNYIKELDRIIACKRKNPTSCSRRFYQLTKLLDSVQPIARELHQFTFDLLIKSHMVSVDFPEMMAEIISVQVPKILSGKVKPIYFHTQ
SMILES,Potency [1],Potency [2],Potency [3],Potency [4],outcome [5],Potency [6],Potency [7],outcome [8],Potency [9],Potency [10],Potency [11],Potency [12],Potency [13],Potency [14],Potency [15],Potency [16],Potency [17],outcome [18],Potency [19],Potency [20]
CCCCC(CC)CN1CN(CC(CC)CCCC)CC(C)(N)C1 (centres undefined),inactive,inactive,inactive,21.1 µM (active),inactive,inactive,inactive,inactive,21.1 µM (active),inactive,inactive,inactive,inactive,inactive,inactive,inactive,inactive,inactive,–,–
COc1c(C)c2c(c(O)c1C/C=C(\C)CCC(=O)OCCN1CCOCC1)C(=O)OC2,inactive,inactive,–,inactive,inactive,–,inactive,inactive,inactive,inactive,inactive,–,–,inactive,–,inactive,inactive,inactive,0.335 µM (active),–
COc1cc(C)ccc1O,inactive,–,inactive,inactive,–,inactive,inactive,inactive,inactive,inactive,inactive,inactive,inactive,inactive,inactive,inactive,inactive,inactive,inactive,–
CCN(CC)C(=O)c1cc(S(=O)(=O)Cc2ccccc2)c(N2CCC(c3ccccc3)CC2)cc1N(CC)CCN(C)C,6.78 µM (active),inactive,21.4 µM (active),–,–,19.1 µM (active),inactive,inactive,–,inactive,–,–,19.1 µM (active),–,–,–,inactive,inactive,19.1 µM (active),8.53 µM (active)
CCCCCCCCCCCCOCCOCCOCCOCCOCCOCCOCCOCCOCCO,7.5 µM (active),–,8.41 µM (active),13.3 µM (active),–,29.8 µM (active),inactive,inactive,inactive,–,–,23.7 µM (active),–,–,inactive,inactive,inactive,inactive,26.6 µM (active),–
